A selection: hits, their analogues and other compounds. The true share with any hit is near 2.1%.
FUS yeast rescue = FUS proteinopathy suppression in yeast. S. cerevisiae FUS-expressing, growth rescue, OD600, 24 h. Potency, µM (titrated, usually from 76.6 µM), actives largely listed as activators. actives 0.24% (n = 390,000);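 note: plate controls were DMSO vehicle for no effect and reference control for full effect; nearly all actives have a fitted effect of over 55% in size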
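Galactose (2%) drives FUS expression in yeast precultured in raffinose; seeding density OD 0.005. Test compounds incubated 24hr at 30C and 99% humidity before absorbance at 600 nm was measured.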
aSyn yeast inh = alpha-synuclein toxicity inhibition in yeast; Potency, µM (series often up to 46.1 µM), for the others: at the top dose growth rescue (activation), actives largely listed as activators; actives 0.14% (n = 370,000); AID 652106; Yeast expressing alpha-synuclein, growth rescue, BacTiter-Glo, 24 h; note: % of control where 0% means no effect; nearly all actives have a fitted effect of over 65% in size
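Rescue of yeast growth: cells expressing toxic alpha-synuclein, induced in galactose at OD600 0.02, incubated with compound 24 h at 30 C. ATP luminescence quantified growth; inhibitors of toxicity appear as activators.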
TDP-43 yeast inh = TDP-43 toxicity inhibition in yeast | TDP-43 expressing yeast growth rescue, BacTiter-Glo, 24 h | Potency, µM (titrated, usually from 46.1 µM), for inactives: at the highest dose growth rescue (activation), most hits filed as activators | actives 1.8% (n = 410,000) | AID 652104; note: % of control where 0% means no effect; nearly all actives have a fitted effect of over 50% in size
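Growth rescue of TDP-43-toxic yeast measured as ATP luminescence (BacTiter-Glo). Cells grown to mid-log in raffinose, induced in galactose at OD600=0.02, exposed to compound 24 hr at 30 deg C.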
Abeta rescue = A-beta toxicity reversal in yeast; Potency, µM (series often up to 46.1 µM), hits mostly activators; actives 0.063% (n = 410,000); yeast expressing A-beta42, growth rescue, OD600, 48 h; response scale: 0% DMSO, 100% iron-clioquinol control; AID 1347071; note: nearly all actives have a fitted effect of over 55% in size
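Yeast A-beta toxicity model in growth medium with pinned compounds, 48 h at 30 C; growth read as absorbance at 600 nm. Normalized to FeCl3/clioquinol equimolar mix (positive) and DMSO (negative).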
TSG101-PTAP inh = blocks PTAP/TSG101 interaction to inhibit HIV-1 budding. Potency, µM (titrated, usually from 115 µM), for the others: at the highest dose activity change, negative = inhibition, hits mostly inhibitors. Fluorescence polarization, FITC-PTAP peptide / Tsg101 binding. AID 493005. 340,000 tested, under 10 active; active = well fitted inhibition curve with a large enough effect in the main read-out, with a control signal flat, not every such curve was filed as active; inconclusive = small, poorly fitted or top-dose-only effect, or effect the other way, or a change in a side signal; inactive = no such curve, though single readings can be large or run the other way; note: % of control where 0% means no effect
Target sequence (Q99816 whole entry, looked up): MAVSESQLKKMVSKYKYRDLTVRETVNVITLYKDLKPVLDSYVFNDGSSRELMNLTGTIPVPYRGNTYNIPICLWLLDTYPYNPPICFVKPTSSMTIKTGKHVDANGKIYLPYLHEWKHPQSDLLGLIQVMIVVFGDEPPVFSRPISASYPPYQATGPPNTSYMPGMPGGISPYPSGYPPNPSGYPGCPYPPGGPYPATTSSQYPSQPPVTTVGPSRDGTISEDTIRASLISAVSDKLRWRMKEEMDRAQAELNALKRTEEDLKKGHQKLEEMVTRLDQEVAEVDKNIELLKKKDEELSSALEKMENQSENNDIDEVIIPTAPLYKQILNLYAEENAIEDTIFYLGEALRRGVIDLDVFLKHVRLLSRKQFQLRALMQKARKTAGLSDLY
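Fluorescence anisotropy tracks displacement of a FITC-tagged PTAP peptide (50 nM) from the Tsg101 binding domain (10 uM), following a 20 min room-temperature incubation at pH 7.5.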
* marks the source's active call; other numbers are inactive results; i = inactive; ? = inconclusive; / = no result shown. Unless noted, calls come from the whole dose curve; as a rule, active = well fitted curve in the direction sought with a large enough effect; inconclusive = small, poorly fitted or top-dose-only effect, or another doubt; inactive = no such curve, though single readings can be large; an effect the other way counts as inactive or inconclusive. Potency is the fitted concentration of half-maximal effect.

SMILES | FUS yeast rescue | aSyn yeast inh | TDP-43 yeast inh | Abeta rescue | TSG101-PTAP inh
Cc1nc(-c2ccc(S(=O)(=O)Nc3cc(Cl)ccc3C)cc2)co1 | i | ? | 22µM* | i | /
O=C(O)c1ccc(Oc2nc3ccccc3s2)cc1 | / | ? | 13µM* | i | 2%
O=S(=O)(NC1CCCC1)c1ccc(F)cc1F | i | 0% | 27% | i | /
Nc1cccc(C(=O)Nc2ccccc2Cl)c1 | i | -1% | 20% | i | -1%
CCOC(=O)N1CCN(C(=O)CN(C2CCCCC2)S(=O)(=O)c2ccc(C)cc2)CC1 | i | 4% | ? | i | -3%
O=S(=O)(NCc1ccc(F)cc1)c1ccc(Br)cc1Br | i | 20µM* | 22µM* | i | -1%
CC(C)c1ccc(NC(=O)CCCc2nc(-c3ccc(Cl)cc3)no2)cc1 | i | / | 8% | i | /
c1ccc(NC2=NCCN2CCCC2CCCCC2)cc1 | i | 16µM* | 0% | i | -4%
Cc1ccc(-c2nc3ccccc3c(=O)n2O)cc1 | i | 20µM* | -40% | i | 1%
O=S(=O)(Nc1cccc(-c2ccc(N3CCCCC3)nn2)c1)c1cccc(F)c1 | i | / | -6% | i | /
COc1ccc(-c2noc(CSc3nnc(Cc4ccccc4)n3-c3cccc(C)c3)n2)cc1 | ? | / | 3% | i | /
CC(C)=NNc1nc(-c2ccc([N+](=O)[O-])cc2)cs1 | i | 6% | 13µM* | i | -2%
Cc1ccc2nc(-c3ccco3)c(CC(C)(C)C)n2c1 | i | 37% | 11µM* | i | /
CCOc1ccc(NC(=O)Nc2cc3c(cc2N2CCCCC2)n(C)c(=O)n3C)cc1 | i | / | -1% | i | /
CCC(C)NC(=S)Nc1ccccc1 (configuration not stated) | i | 0% | -7% | ? | 1%
FC(F)(F)c1ccnc(Sc2n[nH]c(C(F)(F)F)n2)c1 | i | -15% | -83% | i | -3%
